This is a sample that favours compounds with a hit; in the whole collection about 3.1% have one here.
p53null 39C kill: selectivity test: cytotoxicity in p53 null cells, nonpermissive temperature; H1299 p53-null (neo) cells, 39C, ATPlite viability, 24 h; Potency, µM (titrated, usually from 46.1 µM), without a hit: top-dose activity, negative = cell killing, actives largely listed as cytotoxic; 55,000 compounds, 0.97% hits; AID 904;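 note: potency is the fitted concentration of half-maximal effect; 0% = DMSO only and -100% = full killing by 100 µM tamoxifen; nearly all actives have a fitted effect of over 50% in size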
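Concentration-response (up to 46 uM) was run for 24 h at the nonpermissive 39C on H1299-p53A138V or H1299-neo cells. ATP content was measured with ATPlite luminescence. AC50 values were Hill-modeled after normalizing between DMSO and 100 uM tamoxifen killing.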
pS6 MEF inh: inhibitors of mTORC1 signaling in Tsc2-/- p53-/- MEF cells | Tsc2-/- p53-/- MEF, phospho-rpS6 immunofluorescence/PI, 24 h | Potency, µM (doses to about 38.3 µM), for the others: top-dose activity change, negative = inhibition, hits mostly inhibitors | 44,000 compounds, 0.78% hits | AID 493208;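 note: potency is the fitted concentration of half-maximal effect; plate controls were DMSO for no effect and rapamycin for full effect; nearly all actives have a fitted effect of over 50% in size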
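Immunofluorescence of rpS6 phosphorylation in Tsc2-/-, p53-/- MEFs after 24 h compound exposure, normalized to propidium iodide signal. Activity is expressed as % positive cells, thresholded with 7.5 nM rapamycin.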
SKOV3 invasion: blocks SKOV3ip1 adhesion and invasion in omental model; 46,000 compounds, 0.1% hits; SKOV3ip1-GFP adhesion/invasion on 3D omental model, fluorescence; Potency, µM (highest dose often 45.8 µM), for inactives: top-dose activity change, negative = inhibition, actives largely listed as inhibitors;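 note: potency is the fitted concentration of half-maximal effect; plate controls were DMSO wells for no effect and tomatine positive control wells for full effect; nearly all actives have a fitted effect of over 65% in size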
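qHTS, 4-pt dose (0.36-46 umol/L); SKOV3ip1-GFP, 1,200 cells/well, no FBS; primary omental fibroblast/mesothelial co-culture 48 h pre-grown; 2 h RT + 16 h 37 C; PBS wash, 4% PFA; GFP count 488/509 nm.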
PMP22 txn: PMP22 gene transcription modulation | 43,000 compounds, 2% hits | AID 1508649 | S16 Pmp22-F2sN Schwann cells, FLuc/NLuc coincidence luminescence, 24 h | Potency, µM (top dose mostly 57.5 µM), for inactives: top-dose activity change, negative = inhibition, actives largely listed as inhibitors; active = clear falling dose curves in both reporters; inconclusive = both reporters move, but less clearly or upward; inactive = either reporter flat; the % is the NLuc reporter signal; note: potency is the fitted concentration of half-maximal effect; % is set by controls: 0 for no effect and ±100 for the full control effect
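S16(c9) Schwann cells with FLuc/NLuc coincidence reporter in the Pmp22 3' UTR; compounds pin-transferred, 24 h at 37C. Dual-luciferase read: FLuc first, then NLuc after Stop&Glo, each 10 min at room temperature.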
S16 F2sN tox: toxic to S16 Pmp22-F2sN Schwann cells; 43,000 compounds, 0.48% hits; S16 Pmp22-F2sN Schwann cells viability, CellTiter-Glo, 24 h; AID 1508642; Potency, µM (series often up to 57.5 µM), for the others: at the top dose activity change, negative = cytotoxicity, hits mostly cytotoxic; note: potency is the fitted concentration of half-maximal effect; % is set by controls: 0 for no effect and ±100 for the full control effect; nearly all actives have a fitted effect of over 65% in size
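S16 Pmp22-F2sN Schwann cells (500-1,000/well) in phenol-red-free DMEM with 10% FBS received 23 nL compound by pin tool for 24 h at 37 °C. Viability was then read as CellTiter-Glo luminescence after 15 min at room temperature.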
p53null 32C tox: selectivity test: cytotoxicity in p53 null cells, permissive temperature; 55,000 compounds, 0.62% hits; Potency, µM (titrated, usually from 46.1 µM), inactives show at the top dose activity change, negative = cytotoxicity, actives largely listed as cytotoxic; H1299-neo p53 null cells, ATP luminescence, 24 h, 32C;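 note: potency is the fitted concentration of half-maximal effect; 0% = DMSO only and -100% = full killing by 100 µM tamoxifen; nearly all actives have a fitted effect of over 55% in size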
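H1299-neo, 600 cells/well; overnight 37C; cpd up to 46 uM, 24 h at 32C; ATPlite luminescence after 20 min RT; normalized to DMSO (0%) and tamoxifen 100 uM (100% kill); Hill-fit AC50.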
NLuc saturating: NanoLuc enzyme inhibition artifact for PMP22 screen. shares compounds with PMP22 txn. Secreted NLuc enzyme (filtered S16 cell medium), Nano-Glo luminescence. Potency, µM (top dose mostly 57.5 µM), for the others: at the top dose activity change, negative = inhibition, most hits filed as inhibitors. 690 compounds, 4% hits. AID 1508638; note: potency is the fitted concentration of half-maximal effect; % is set by controls: 0 for no effect and ±100 for the full control effect
NLuc Km counter: NanoLuc inhibition at Km substrate, PMP22 artifact check | Potency, µM (series often up to 57.5 µM), for inactives: at the top dose activity change, negative = inhibition, hits mostly inhibitors | 690 compounds, 5% hits | shares compounds with PMP22 txn | AID 1508639 | secreted NLuc enzyme, coelenterazine luminescence, Km conditions; note: potency is the fitted concentration of half-maximal effect; % is set by controls: 0 for no effect and ±100 for the full control effect
FLuc ctr PMP22: counter-screen for PMP22 expression modulators: firefly luciferase inhibition; shares compounds with PMP22 txn; purified P. pyralis FLuc, luminescence, 10 min; Potency, µM (series often up to 57.5 µM), inactives show at the highest dose activity, negative = inhibition, usual class: inhibitors; 690 tested, under 10 active; note: % of control where 0% means no effect
Target sequence (P08659 whole entry, looked up): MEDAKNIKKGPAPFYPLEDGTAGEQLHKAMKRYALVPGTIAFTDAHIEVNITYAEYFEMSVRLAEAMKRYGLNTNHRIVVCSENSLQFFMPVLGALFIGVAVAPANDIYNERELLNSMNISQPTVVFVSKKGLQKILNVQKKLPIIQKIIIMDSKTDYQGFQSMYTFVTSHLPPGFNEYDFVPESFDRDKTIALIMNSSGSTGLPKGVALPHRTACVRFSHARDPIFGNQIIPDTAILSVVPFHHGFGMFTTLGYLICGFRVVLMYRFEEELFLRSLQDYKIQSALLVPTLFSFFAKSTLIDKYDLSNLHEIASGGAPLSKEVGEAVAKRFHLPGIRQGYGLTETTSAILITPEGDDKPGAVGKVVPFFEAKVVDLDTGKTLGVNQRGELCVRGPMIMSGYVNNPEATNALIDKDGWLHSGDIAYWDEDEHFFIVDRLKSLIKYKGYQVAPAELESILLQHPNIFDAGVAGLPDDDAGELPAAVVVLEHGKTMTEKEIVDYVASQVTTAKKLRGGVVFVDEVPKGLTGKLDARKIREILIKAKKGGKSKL
S16 viab conf: S16 Schwann cell cytotoxicity, confirmatory | shares compounds with PMP22 txn | S16 Schwann cells viability, CellTiter-Glo ATP luminescence, 24 h | Potency, µM (series often up to 57.5 µM), without a hit: at the top dose activity change, negative = viability loss, hits mostly cytotoxic | 690 compounds, 7% hits; note: potency is the fitted concentration of half-maximal effect; % is set by controls: 0 for no effect and ±100 for the full control effect
PMP22 txn cnf: PMP22 transcription modulation, confirmatory. shares compounds with PMP22 txn. S16 Schwann cells Pmp22-F2sN, dual luciferase, 24 h. Potency, µM (doses to about 57.5 µM), inactives show at the highest dose activity change, negative = inhibition, hits mostly inhibitors. 690 compounds, 22% hits; active = clear falling dose curves in both reporters; inconclusive = both reporters move, but less clearly or upward; inactive = either reporter flat; the % is the FLuc reporter signal; note: potency is the fitted concentration of half-maximal effect
Active calls of the source: *. Unless noted, calls come from the whole dose curve; as a rule, active = well fitted curve in the direction sought with a large enough effect; inconclusive = small, poorly fitted or top-dose-only effect, or another doubt; inactive = no such curve, though single readings can be large; an effect the other way counts as inactive or inconclusive.

`CC(C)(F)C[C@H](N[C@@H](c1ccc(-c2ccc(S(C)(=O)=O)cc2)cc1)C(F)(F)F)C(=O)NC1(C#N)CC1` gave SKOV3 invasion -8%.
`O=C(CSc1c2c(nc3ccc(Cl)cc13)CCCC2)NCc1ccccc1Cl` gave p53null 39C kill inconclusive, pS6 MEF inh -2%, SKOV3 invasion inactive, PMP22 txn 11µM*, S16 F2sN tox 22µM*, p53null 32C tox 15%, NLuc saturating inconclusive, NLuc Km counter inconclusive, FLuc ctr PMP22 -1%, S16 viab conf 27% and PMP22 txn cnf inconclusive.
Screening COc1cc(CNC(=O)CCCCC=CC(C)C)ccc1O returned SKOV3 invasion -17%.
For Cc1ccccc1N1CC(c2nc3ccccc3n2CCC2CCCCC2)CC1=O (stereo unspecified) the results were p53null 39C kill -3%, pS6 MEF inh 1%, SKOV3 invasion inconclusive, PMP22 txn inconclusive, S16 F2sN tox -16% and p53null 32C tox -9%.
For Cc1ccc(NS(=O)(=O)c2cc(Br)cc3c2N(C(=O)C2CC2)CC3)cc1C the results were p53null 39C kill -8%, pS6 MEF inh -13%, SKOV3 invasion inactive, PMP22 txn 8.9µM*, S16 F2sN tox inconclusive, p53null 32C tox 20%, NLuc saturating inconclusive, NLuc Km counter -7%, FLuc ctr PMP22 -1%, S16 viab conf inconclusive and PMP22 txn cnf inconclusive.
`CCOc1ccc2oc(=O)cc(CN3CCN(Cc4ccc(F)cc4)CC3)c2c1` gave p53null 39C kill -9%, pS6 MEF inh -5%, SKOV3 invasion -6%, PMP22 txn 14µM*, S16 F2sN tox inconclusive, p53null 32C tox -5%, NLuc saturating -9%, NLuc Km counter 9%, FLuc ctr PMP22 -3%, S16 viab conf -9% and PMP22 txn cnf -17%.
For CCCNC(=O)c1ccc2c(c1)N=C(CCC)c1ccccc1S2 the results were p53null 39C kill inconclusive, pS6 MEF inh inconclusive, SKOV3 invasion inactive, PMP22 txn 11µM*, S16 F2sN tox 3%, p53null 32C tox -7%, NLuc saturating inconclusive, NLuc Km counter 9.7µM*, FLuc ctr PMP22 4%, S16 viab conf -1% and PMP22 txn cnf 4.1µM*.
Screening CCCCOc1ccc(Cn2c(=O)oc3ccc(C)cc32)cc1 returned p53null 39C kill -16%, pS6 MEF inh -1%, SKOV3 invasion -8%, PMP22 txn -11%, S16 F2sN tox 0% and p53null 32C tox -1%.
Screening CCc1ccc2nc(N3CCN(C(=O)C4CC4)CC3)sc2c1 returned p53null 39C kill 20%, pS6 MEF inh -13%, SKOV3 invasion -2%, PMP22 txn -10%, S16 F2sN tox -1% and p53null 32C tox -20%.
For CNC(=O)c1ccc(N2C(=S)N(c3ccc(C#N)c(C(F)(F)F)c3)C(=O)C2(C)C)cc1F the results were SKOV3 invasion 11%.
For COc1cc(Nc2ncc(F)c(Nc3ccc4c(n3)N(COP(=O)(O)O)C(=O)C(C)(C)O4)n2)cc(OC)c1OC the results were SKOV3 invasion 2%.
Screening CN(CC=CC#CC(C)(C)C)Cc1cccc2ccccc12 returned SKOV3 invasion -5%.
COc1cc(C(=O)CC2(O)C(=O)N(Cc3ccccc3Cl)c3ccccc32)cc(OC)c1OC (stereo unspecified) was read as p53null 39C kill inconclusive, pS6 MEF inh 4.1µM*, SKOV3 invasion -11%, PMP22 txn 11µM*, S16 F2sN tox -6%, p53null 32C tox -3%, NLuc saturating -11%, NLuc Km counter -2%, FLuc ctr PMP22 8%, S16 viab conf -3% and PMP22 txn cnf inconclusive.
For Cc1cccc(-c2nnn3c2nc(NCCc2ccc(S(N)(=O)=O)cc2)c2ccccc23)c1 the results were p53null 39C kill -23%, pS6 MEF inh -1%, SKOV3 invasion inactive, PMP22 txn -31%, S16 F2sN tox 15% and p53null 32C tox inconclusive.
Screening Cc1ccc(-n2nc3c(N4CCC(C(=O)NCCc5ccccc5C)CC4)nnc(C)c3c2C)cc1 returned p53null 39C kill -8%, pS6 MEF inh -1%, SKOV3 invasion inconclusive, PMP22 txn 9.5µM*, S16 F2sN tox inconclusive, p53null 32C tox -1%, NLuc saturating -16%, NLuc Km counter -4%, FLuc ctr PMP22 -9%, S16 viab conf 24µM* and PMP22 txn cnf inconclusive.
CC(=CC(=O)Nc1ccccc1C(=O)O)c1ccc2ccccc2c1 was read as SKOV3 invasion -14%.
